WRN helicase inh = qHTS for Inhibitors of WRN Helicase; Bifunctional 3'-5' exonuclease/ATP-dependent helicase WRN (Homo sapiens), Q14191; actives 0.46% (n = 360,000); WRN helicase unwinding, fluorescent forked duplex, kinetic; AID 651768, 2012; Potency, µM (top dose mostly 114 µM), without a hit: top-dose activity change, negative = inhibition, usual class: inhibitors; also: potency is read from the fitted curve at half-maximal effect; % is scaled to controls: 0 for no effect and ±100 for the full control effect; nearly all actives have a fitted effect of over 55% in size
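WRN at 20 nM final preincubated with compound 15 min at room temperature; reaction started with 100 nM fluorophore/quencher forked duplex oligonucleotide and 2 mM ATP final. Unwinding followed kinetically by red fluorescence (ex 525, em 598 nm).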
POLB inh = qHTS Assay for Inhibitors of DNA Polymerase Beta. P06746. Pol beta primer extension/strand displacement, fluorescence kinetic. Potency, µM (titrated, usually from 114 µM), without a hit: top-dose activity change, negative = inhibition, hits mostly inhibitors. actives 1.3% (n = 340,000); also: potency is read from the fitted curve at half-maximal effect; % is scaled to controls: 0 for no effect and ±100 for the full control effect
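Preincubation: enzyme (10 nM) with compound, 15 min, RT. Reaction: substrate added to 50 nM final. Reads: 0 and 10 min. Analysis: normalized, Hill fit.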
PI5P4Ka inh = qHTS for Inhibitors of phosphatidylinositol 5-phosphate 4-kinase (PI5P4K); Phosphatidylinositol 5-phosphate 4-kinase type-2 alpha (Homo sapiens), P48426; PI5P4Kalpha enzyme, ADP-Glo luminescence, 60 min; hits give low values; max response, %; actives 1.2% (n = 330,000); AID 652105, 2013; active = max response of -50% or lower; inconclusive = between -30% and -50%; inactive = -30% or higher; also: value at the top dose of about 77 µM; % is scaled to controls: 0 for no effect and ±100 for the full control effect
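Quantitative HTS of the MLSMR library against PI5P4Kalpha with substrate. ATP added last at 5 microM final; room temperature, 60 minutes. Remaining ATP depleted, ADP converted and read as luminescence.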
POLK inh = qHTS for Inhibitors of Polymerase Kappa; purified Pol kappa, fluorescent DNA synthesis assay, 10 min; Potency, µM (top dose mostly 107 µM), for inactives: at the highest dose activity, negative = inhibition, most hits filed as inhibitors; actives 0.53% (n = 400,000); also: potency is read from the fitted curve at half-maximal effect; % is scaled to controls: 0 for no effect and ±100 for the full control effect
Target sequence (Q9UBT6 whole entry, looked up): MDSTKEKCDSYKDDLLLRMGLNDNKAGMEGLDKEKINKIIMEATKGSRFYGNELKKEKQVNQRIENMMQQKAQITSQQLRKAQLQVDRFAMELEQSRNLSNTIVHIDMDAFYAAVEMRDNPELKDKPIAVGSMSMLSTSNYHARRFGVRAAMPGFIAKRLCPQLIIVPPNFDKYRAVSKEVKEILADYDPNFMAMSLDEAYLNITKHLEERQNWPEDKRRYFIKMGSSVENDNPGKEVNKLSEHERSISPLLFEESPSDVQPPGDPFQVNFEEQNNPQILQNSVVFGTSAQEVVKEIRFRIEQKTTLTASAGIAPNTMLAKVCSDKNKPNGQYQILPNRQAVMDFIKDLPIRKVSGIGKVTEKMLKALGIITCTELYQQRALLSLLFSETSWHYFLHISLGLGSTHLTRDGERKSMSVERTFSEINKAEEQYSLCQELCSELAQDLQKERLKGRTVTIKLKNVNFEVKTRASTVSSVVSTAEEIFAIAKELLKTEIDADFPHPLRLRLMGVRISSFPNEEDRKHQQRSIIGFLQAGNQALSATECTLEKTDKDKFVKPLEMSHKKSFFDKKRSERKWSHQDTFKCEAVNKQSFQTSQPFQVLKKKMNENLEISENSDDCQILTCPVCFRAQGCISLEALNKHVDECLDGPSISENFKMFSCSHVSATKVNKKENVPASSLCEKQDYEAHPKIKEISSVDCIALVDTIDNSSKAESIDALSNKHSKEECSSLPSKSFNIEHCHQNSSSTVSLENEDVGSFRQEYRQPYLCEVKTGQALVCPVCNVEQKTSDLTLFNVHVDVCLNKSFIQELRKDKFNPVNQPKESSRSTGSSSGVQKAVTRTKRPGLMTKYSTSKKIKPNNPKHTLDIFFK
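50 nM final substrate added after 15 min RT preincubation of 10 nM Pol kappa with compound; fluorescence read at 0 and 10 min.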
POLI inh = qHTS for Inhibitors of Polymerase Iota; Pol iota fluorescent replication assay, 10 min; DNA polymerase iota (Homo sapiens), Q9UNA4; actives 1% (n = 390,000); Potency, µM (highest dose often 115 µM), for inactives: top-dose activity, negative = inhibition, most hits filed as inhibitors; also: potency is read from the fitted curve at half-maximal effect
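Pol iota at 10 nM preincubated 15 min with compounds at room temperature; reaction started with fluorescent substrate, 50 nM final. Fluorescence read kinetically at 0 and 10 min; buffer-only wells as negative control.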
Pol eta inh = qHTS for Inhibitors of Polymerase Eta. DNA polymerase eta (Homo sapiens), Q9Y253. recombinant Pol eta, fluorescent DNA replication assay. Potency, µM (highest dose often 114 µM), inactives show at the highest dose activity change, negative = inhibition, hits mostly inhibitors. actives 1.2% (n = 390,000); also: potency is read from the fitted curve at half-maximal effect; % is scaled to controls: 0 for no effect and ±100 for the full control effect
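Pol eta (10 nM) was preincubated with compounds for 15 min at room temperature, after which fluorescent replication substrate (50 nM final) was added to start the reaction. Fluorescence was read kinetically at 0 and 10 min.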
ADP-Glo interf = qHTS for Inhibitors of PI5P4K: ADP-Glo counter assay. Potency, µM (doses to about 76.9 µM), for the others: top-dose activity change, negative = inhibition, actives largely listed as inhibitors. shares compounds with PI5P4Ka inh. ADP-Glo detection counter-screen, luciferase luminescence, no enzyme. 1,100 tested, under 10 active
An asterisk follows results filed as active; ? = inconclusive; . = no result shown; [ ] = dose if it differs, or a comment. A selection: hits, their analogues and other compounds. The true share with any hit is near 2.8%. Unless noted, calls follow the shape of the dose curve; as a rule, active = well fitted curve in the direction sought with a large enough effect; inconclusive = small, poorly fitted or top-dose-only effect, or another doubt; inactive = no such curve, though single readings can be large; an effect the other way counts as inactive or inconclusive.

SMILES	WRN helicase inh	POLB inh	PI5P4Ka inh	POLK inh	POLI inh	Pol eta inh	ADP-Glo interf
CC(=O)c1cccc(N(CC(=O)NC2CCCC2)C(=O)c2csnn2)c1	9%	5%	3	-1%	0%	-5%	.
Nc1nc(Nc2cccc(Cl)c2)nc(NCc2ccco2)c1[N+](=O)[O-]	?	3%	-54*	2%	?	?	-2%
O=C(CSc1n[nH]c(-c2cccnc2)n1)OC1CCCCC1	-14%	-15%	-66*	-9%	86%	-12%	-8%
COCCn1c(=S)[nH]c2cc(C(=O)NCCc3ccccc3)ccc2c1=O	-10%	1%	-58*	-3%	45%	-10%	1%
N#C/C(=N\Nc1ccc(Cl)cc1)C(N)=S	-5%	-20%	?	-27%	-4%	-16%	.
Cc1cccc2cc3c(N)c(C#N)sc3nc12	-14%	?	6	-11%	?	-17%	.
O=C(Nc1cccc(Cl)c1)N1CCCC1	11%	23%	-53*	-3%	33%	-3%	-2%
CC(=O)Nc1cccc2cc(O)ccc12	-21%	.	-63*	-43%	?	?	3%
CC1CCCCN1C(=O)Cn1cnc2cc([N+](=O)[O-])ccc2c1=O (stereo not drawn)	?	45%	-69*	-4%	77%	-3%	-3%
CCS(=O)(=O)N1Cc2ccccc2CC1C(=O)Nc1nnc(SCc2ccc(C#N)cc2)s1 (stereo not drawn)	?	10µM*	-57*	?	?	?	5%
NC(=O)C1CCN(CC(=O)Nc2ccc3c(c2)OCO3)CC1	6%	.	-1	.	.	-6%	.
Cc1csc(NC(=O)CSc2nc3[nH]ncc3c(=O)[nH]2)n1	-2%	10%	.	-8%	27%	-17%	2%
O=C(NCCc1ccccc1)C(c1cccs1)N(C(=O)c1csnn1)C1CC1 (stereo not drawn)	8%	21%	0	-7%	89µM*	-1%	1%
CC(C)(C)n1ncc2c(=O)n(Cc3c(Cl)cccc3Cl)cnc21	.	.	.	8%	5%	.	.
CN1CCN(NC(=S)NC2CCCCC2)CC1	0%	48%	-5	-17%	-8%	-1%	.
c1ccc(-c2cc3nc(NCC4CC4)nc(NCC4CCCCC4)c3s2)cc1	2%	.	.	.	.	.	5%
O=C1NN=C2CCCCCC12 (stereo not drawn)	13%	.	-6	.	.	-11%	-1%
CC(C)CC(N)c1csc(NC(=O)Nc2ccccc2C(C)(C)C)n1 (stereo not drawn)	9%[57.1 µM]	.	1	.	.	.	.
NC(=O)C1CCN(CC(=O)Nc2ccc3c(c2)OCCO3)CC1	6%	.	-63*	?	?	?	-5%
CCOc1ccc(Cl)cc1S(=O)(=O)n1cnc2ccccc21	1%	-13%	1	-5%	11%	-8%	-7%
CS(=O)(=O)Nc1ccc(C2=NN(C(=O)c3ccco3)C(c3cccc(F)c3)C2)cc1 (stereo not drawn)	-12%	10%	-65*	-3%	38%	-19%	0%
Cc1ccc(N=Nc2c(N)nn3c(C)cc(C)nc23)cc1	1%	1%	-17	-4%	0%	-16%	.
CCOc1ccc(CCNC(=O)CS(=O)Cc2nc(-c3ccccc3C)oc2C)cc1OCC (stereo not drawn)	-2%	2%	14	2%	6%	-8%	.
CC(=O)NC(c1ccc(C)cc1)c1cc([N+](=O)[O-])c2cccnc2c1O (stereo not drawn)	-12%[57.1 µM]	5%	-59*	-16%	109%	-6%	3%
NC(=O)c1ccsc1NC(=O)COC(=O)c1cnccn1	?	.	-63*	?	79µM*	?	-3%
SMILES	WRN helicase inh	POLB inh	PI5P4Ka inh	POLK inh	POLI inh	Pol eta inh	ADP-Glo interf
O=C1Nc2ccc(S(=O)(=O)NCc3ccccn3)c3cccc1c23	?	1%	-60*	?	50µM*	20µM*	-8%
CCOC(=O)c1c(-c2ccco2)csc1NC(=O)COC(=O)c1cnc(C)cn1	-30%	.	-51*	?	40µM*	25µM*	0%
O=C(NCCCCc1ccccc1)c1cccc(NC(=O)C2CC2)c1	4%	.	-53*	2%	-21%	-7%	-1%
COC(=O)N1CCCc2cc(S(=O)(=O)NCc3ccccc3)ccc21	.	0%	.	-17%	-15%	-11%	.
O=C(NCCO)c1ccc(CSc2nc3ccccc3[nH]2)cc1	-21%[57.1 µM]	32%	-2	-3%	21%	-11%	.
COc1ccc(NC(=S)Nc2ccc3nc(C)c(C)nc3c2)cc1	2%	4%	0	-2%	33%	-17%	.
COCCNc1nc(NCC2CCCCC2)c2sc(-c3ccccc3)cc2n1	-5%	.	.	.	.	.	-2%
O=C(COc1ccc(Cl)cc1)NC1=NN(c2ccccc2)C(=O)C1	-23%	-5%	-58*	-16%	-38%	-13%	-2%
CCCCCCCN(c1ccccc1)[C@@H]1C[C@H]2CCCC(=O)N3CC[C@@H](C1)[C@@H]23	-5%	.	1	2%	19%	?	.
COCCNC(=O)C(c1ccc(Cl)cc1)N(Cc1ccco1)C(=O)CCC(=O)Nc1ccccn1 (stereo not drawn)	8%	34%	-53*	-14%	157%	-9%	2%
CCn1c(SCC(=O)NC(=O)NCc2ccco2)nc2sc(C)c(C)c2c1=O	?	20µM*	-51*	?	28µM*	?	1%
O=C(O)c1ccc(Cl)c(S(=O)(=O)N(Cc2ccccc2)c2ccccc2)c1	-5%	-1%	0	-9%	18%	-16%	.
Cc1ccc(Nc2nc(NCc3ccco3)c3ccccc3n2)cc1	-22%	-16%	.	-2%	69%	-15%	-2%
N#CCSc1ccc2nc(-c3ccccc3)cn2n1	3%	18%	7	-2%	?	-17%	.

Assay outcomes (PubChem BioAssay)
